In PubChem BioAssay AID1211 (NMMLSC, 2008):

The compounds below were run against Estrogen receptor (Homo sapiens) (UniProt P03372) (assay: displacement of fluorescent estrogen from ERalpha – cell-based, Cos7 ERalpha-GFP, flow cytometry, primary screen (AID 1211;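 also: 0% = DMSO vehicle wells and 100% = no E2-Alexa633 signal left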)). Conditions: fluorescent ligand competition, binding inhibition, at 0.1 µM, stronger effect = higher value.
Chain of Estrogen receptor (Homo sapiens) (P03372 whole entry, looked up): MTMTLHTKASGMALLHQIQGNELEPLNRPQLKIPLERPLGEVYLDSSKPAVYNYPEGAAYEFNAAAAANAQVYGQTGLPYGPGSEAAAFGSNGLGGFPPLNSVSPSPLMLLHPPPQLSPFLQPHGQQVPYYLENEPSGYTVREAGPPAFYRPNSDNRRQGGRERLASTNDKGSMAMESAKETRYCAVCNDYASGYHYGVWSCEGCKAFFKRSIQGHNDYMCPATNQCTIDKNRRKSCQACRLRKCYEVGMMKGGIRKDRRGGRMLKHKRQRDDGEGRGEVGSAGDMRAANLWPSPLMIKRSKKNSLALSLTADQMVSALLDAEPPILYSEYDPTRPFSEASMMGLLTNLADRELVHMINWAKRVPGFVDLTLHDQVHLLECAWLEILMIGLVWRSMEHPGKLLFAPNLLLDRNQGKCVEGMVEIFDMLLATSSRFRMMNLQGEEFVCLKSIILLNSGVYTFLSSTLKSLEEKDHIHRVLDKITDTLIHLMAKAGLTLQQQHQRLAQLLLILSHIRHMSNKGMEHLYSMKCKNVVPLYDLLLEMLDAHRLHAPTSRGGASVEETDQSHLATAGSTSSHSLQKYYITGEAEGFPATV

| SMILES | inhibition of ligand binding [%] |
| --- | --- |
| CCSc1nnc(NC(=O)C2Cc3ccccc3CN2C(=O)c2ccco2)s1 (centres undefined) | 44 |
| O=C(c1cc2c(s1)CCC2)N1CCN(c2ccccc2)CC1 | 70 |
| O=S(=O)(NCCc1csc(-c2cccnc2)n1)c1ccc(Cl)s1 | 35 |
| COc1cc(C=C(c2nc3ccccc3s2)c2nc3ccccc3s2)ccc1O | 35 |
| CC(O)C1CCC2C3CC[C@H]4CC(O)CCC4(C)C3CC3(OCCO3)C12C (some centres undefined) | 1 |
| COc1ccc(Cn2c(=O)[nH]c3cc(C(=O)NCc4ccc5c(c4)OCO5)ccc3c2=O)cc1 | 53 |
| N=C1C(c2nc3ccccc3[nH]2)=C(O)CN1c1ccc(CC(=O)O)cc1 | 96 |
| COc1ccc(OC)c(NC(=O)CSc2nc3ccccc3c3nc4ccccc4n23)c1 | 60 |
| COc1ccc(C2CC(c3c(-c4ccccc4)c4cc(Cl)ccc4[nH]c3=O)=NN2S(C)(=O)=O)cc1OC (centres undefined) | 37 |
| Nc1ccc2nc(-c3ccc(Cl)cc3)[nH]c2c1 | 30 |
| CCc1oc2ccccc2c1C(=O)c1cc(Br)c(O)c(Br)c1 | 20 |
| O=C(CSc1nnc(-c2ccc(OC(F)F)cc2)o1)NC(=O)NCc1ccco1 | 26 |
| Cc1cccc(N2CCN(C(=O)c3cc4c(=O)n(C)c5ccccc5c4n3C)CC2)c1C | 11 |
| Cc1cc(O)ccc1C1(c2ccc(O)cc2C)OC(=O)c2ccccc21 | 64 |
| O=C(COC(=O)c1ccccc1)NCc1ccco1 | 27 |
| CC(C)(C)NC(=O)c1ccc2c(c1)C1C3CCC(C3)C1C(c1ccccc1)N2 (centres undefined) | 9 |
| O=C(Nc1ccc(N2CCCC2)cc1)C(c1ccccc1)c1ccccc1 | 7 |
| O=C(Nc1ccc2c(c1)nc1n2CCSC1)c1ccco1 | 42 |
| CC(C)CN(C(=O)COC(=O)c1cc2c(s1)CCC2)C1CCS(=O)(=O)C1 (centres undefined) | 21 |
| CC(C)(C)c1nnc2sc(SC/C(O)=C(\C#N)c3nc4ccccc4[nH]3)nn2c1=O | 8 |

| SMILES | inhibition of ligand binding [%] |
| --- | --- |
| CCOc1cc(C2CC(=O)c3c(ccc4ccccc34)N2)ccc1O (centres undefined) | 23 |
| CCCCn1c(NC(=O)CC)c(C#N)c2nc3ccccc3nc21 | 40 |
| O=S(=O)(NCc1csc(-c2cccnc2)n1)c1cccs1 | 5 |
| Cc1oc2c(C)c(O)ccc2c(=O)c1-c1ccc2ccccc2n1 | 70 |
| CCc1ccc(NC(=O)c2noc3c2CCC3)cc1 | 9 |
| CCOC(=O)CSc1nn(C)c(=S)s1 | 38 |
| COc1ccc(-c2nc3ccc([N+](=O)[O-])cc3o2)cc1 | 52 |
| CCOc1ccccc1-n1nnnc1SCC(=O)NC(=O)NCc1ccco1 | 5 |
| CCc1ccc(Nc2cc(C(=O)NCCCN3CCOCC3)c3ccccc3n2)cc1 | 32 |
| CCOc1ccc2nc(NC(=O)CCC(=O)c3cccs3)sc2c1 | 17 |
| Cc1ccc(Cn2c(NC(=O)c3ccco3)nc3ccccc32)cc1 | 11 |
| Cc1cccn2c(=O)c3cc(C(=O)O)n(C)c3nc12 | 17 |
| C1CCC(c2nn3c(-c4n[nH]c5c4CCC5)nnc3s2)CC1 | 5 |
| Cc1nc2cc(-c3ccsc3-n3c(C)ccc3C)[nH]n2c(=O)c1Cl | 54 |
| CCOc1[nH]c(/N=C/c2ccco2)c(C#N)c1C#N | 9 |
| CCOC(=O)CN1C(c2ccc(O)cc2)Nc2ccc(Br)cc2C1c1ccccc1 (centres undefined) | 11 |
| Cc1cc(C(=O)Nc2sc3c(c2C#N)CCC3)no1 | 66 |
| CCc1ccc2[nH]c(=O)c(C3C(C#N)=C(N)Oc4c3ccc3cccnc43)cc2c1 (centres undefined) | 37 |
| COc1ccc(CNC(=O)c2cc(-c3cccs3)on2)cc1 | 90 |
